Laboratory results from PubChem BioAssay (NCI).
Compounds without any hit were thinned out: in the full panel of roughly 83,000, 20% have a hit.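 Results are percent growth after 48 hours of single-concentration exposure. 100 means growth as in untreated cells, lower positive values show inhibition; negative values down to -100 show cell death.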 Activity calls are given as the source filed them. The calls were made as follows: active = growth percent below 10; inactive = the rest.

Experiments:
Test in all cases: NCI-60 one-dose screen, 48 h (100 = growth as untreated, 0 = no growth, -100 = all killed)
Details in all cases: 10 µM unless noted
[1] = system: DU-145 prostate
[2] = system: K-562 leukemia
[3] = system: MALME-3M melanoma
[4] = system: MDA-MB-231 breast
[5] = system: RXF 393 renal
[6] = system: SF-268 CNS
[7] = system: SF-295 CNS
[8] = system: SF-539 CNS
[9] = system: UACC-257 melanoma
[10] = system: M14 melanoma
[11] = system: HCT-15 colon
[12] = system: HT29 colon
[13] = system: SNB-75 CNS
[14] = system: SNB-19 CNS
[15] = system: U251 CNS
[16] = system: PC-3 prostate
[17] = system: SK-MEL-5 melanoma
[18] = system: UACC-62 melanoma
[19] = system: LOX IMVI melanoma
[20] = system: SK-MEL-28 melanoma

Measured: growth

COc1ccc(N2CCN(C(=O)c3sc4nc(C)c(Br)c(C)c4c3N)CC2)cc1
active: [3] -12.3%
inactive: [1] 104% | [2] 97.3% | [4] 84.2% | [5] 116% | [6] 89.1% | [7] 95.6% | [8] 91.8% | [9] 99.7% | [10] 99.3% | [11] 102% | [12] 102% | [13] 76.6% | [14] 98.9% | [15] 87.4% | [16] 81.9% | [17] 93.4% | [18] 89.2% | [19] 93% | [20] 104%

CCCCNC(=O)Oc1ccc(/C(=C(/C)Cc2ccc(OC)cc2)c2ccc(OCCN3CCCCCC3)cc2)cc1
inactive: [1] 91.6% | [2] 10.3% | [3] 99.5% | [4] 81.5% | [5] 75.1% | [6] 83.5% | [7] 92.2% | [8] 95.4% | [9] 94.4% | [10] 91.1% | [11] 27.8% | [13] 79.2% | [14] 85.8% | [15] 62.5% | [16] 65.5% | [17] 82.7% | [18] 79.1% | [19] 14% | [20] 95%
active: [12] 3.69%

C=CCC(CCCC)(C(=O)OCC)C(=O)OCC
inactive: [1] 121% | [2] 104% | [3] 106% | [4] 105% | [5] 105% | [6] 113% | [7] 113% | [8] 100% | [9] 100% | [10] 96.8% | [11] 96% | [12] 102% | [13] 77.2% | [14] 99% | [15] 102% | [16] 94.8% | [17] 113% | [18] 99.6% | [19] 99.7% | [20] 115%

CN(C)c1ccc(-c2ccc3c(c2)c(-c2ccccc2)nc(=O)n3C)cn1
inactive: [1] 69.7% | [3] 62.6% | [4] 50.4% | [5] 61.3% | [6] 46.2% | [7] 31.3% | [8] 14.2% | [9] 57.5% | [10] 20.7% | [11] 30.4% | [12] 11.7% | [13] 27.8% | [14] 34.3% | [15] 30.4% | [17] 22% | [18] 25.2% | [19] 34.3% | [20] 55.2%
active: [2] 3.37% | [16] -42.8%

CCOC(=O)C1=C(C)C(Cl)=N/C1=C\c1[nH]c(Cl)c(C)c1C(=O)OCC
inactive: [1] 111% | [2] 91% | [3] 107% | [4] 93% | [5] 115% | [6] 101% | [7] 111% | [8] 100% | [9] 91.4% | [10] 87.1% | [11] 99.1% | [12] 91.9% | [13] 84.5% | [14] 101% | [15] 94.1% | [16] 76.3% | [17] 96.8% | [18] 97.4% | [19] 93.9% | [20] 122%

O=C(CN1CCN(c2cc3c(cc2F)c(=O)c(C(=O)O)cn3C2CC2)CC1)N/N=C/c1ccco1
inactive: [1] 106% | [2] 95% | [3] 92.2% | [4] 98.7% | [5] 112% | [6] 93.8% | [7] 100% | [8] 93.2% | [9] 93.9% | [10] 96.6% | [11] 102% | [12] 104% | [13] 87.9% | [14] 99.7% | [15] 96.7% | [16] 93.5% | [17] 94.5% | [18] 93.5% | [19] 90.8% | [20] 97.9%

CCCCNC(=O)Oc1ccc(/C(=C(/C)Cc2ccc(OC)cc2)c2ccc(OCCN3CCCCC3)cc2)cc1
inactive: [1] 92.1% | [3] 79.1% | [4] 87.6% | [5] 71.5% | [6] 81.2% | [7] 86.8% | [8] 80.4% | [9] 99.2% | [10] 31% | [11] 32.3% | [13] 64.8% | [14] 77.1% | [15] 54.7% | [16] 59% | [17] 57% | [18] 67.7% | [19] 70.4% | [20] 78.2%
active: [2] -14.1% | [12] 2.86%

Clc1ccc(-c2cc(-c3ccccc3)nc(NCCNc3ccnc4cc(Cl)ccc34)n2)cc1
active: [2] 0.266% | [3] -62.7% | [4] -69.2% | [6] 3.04% | [10] -69.7% | [11] -72.7% | [12] -16.2% | [15] -85.9% | [19] -76.7% | [20] -62.1%
inactive: [1] 13.1% | [5] 26% | [7] 73.2% | [8] 74.5% | [9] 13.3% | [13] 75.7% | [14] 44.7% | [16] 16.3% | [17] 30.7% | [18] 69%

CS(=O)(=O)c1nnc(-c2ccccc2)s1
inactive: [1] 88% | [2] 78.4% | [3] 88.1% | [4] 101% | [5] 110% | [6] 94.8% | [7] 106% | [8] 106% | [9] 91% | [10] 74% | [11] 71.4% | [12] 82.2% | [13] 103% | [14] 107% | [15] 106% | [16] 96.4% | [17] 99.4% | [18] 82.7% | [19] 71.2% | [20] 97.3%

Cc1ccc(C)c(/C=C2\CN(C(=O)OC(C)(C)C)C/C(=C\c3cc(C)ccc3C)C2=O)c1
inactive: [1] 37.7% | [3] 67.7% | [4] 92.1% | [5] 91.1% | [6] 53.6% | [7] 55.9% | [8] 94.9% | [9] 59.4% | [10] 20.1% | [11] 19.4% | [13] 78.5% | [14] 59.9% | [15] 15.9% | [16] 46.6% | [17] 45% | [18] 37.3% | [20] 41.3%
active: [2] 7.09% | [12] 9.93% | [19] 0.926%

CC(=O)O[C@H]1C[C@@H]2C(C)(C)C(=O)CC[C@@]2(C)c2ccc(C(C)C)cc21
inactive: [1] 102% | [2] 104% | [3] 109% | [4] 104% | [5] 121% | [6] 95.8% | [7] 100% | [8] 110% | [9] 107% | [10] 104% | [11] 105% | [12] 111% | [13] 100% | [14] 102% | [15] 97.7% | [16] 100% | [17] 103% | [18] 101% | [19] 105% | [20] 121%

O=S(=O)(NCCNc1nccc(-c2c(-c3cccc(O)c3)nc3occn23)n1)c1ccc(Br)cc1
inactive: [1] 44.8% | [2] 17.2% | [3] 15% | [4] 34.7% | [5] 28.8% | [6] 40.8% | [7] 78.3% | [8] 48.7% | [9] 20.8% | [10] 17.8% | [11] 67.3% | [12] 19.1% | [13] 56.5% | [14] 65.8% | [15] 41% | [16] 29.9% | [19] 25.2% | [20] 26.1%
active: [17] 4.04% | [18] 5.9%

C=C1CC[C@@H]2C(C)(C)[C@@H](O)CC[C@@]2(C)[C@@H]1COc1ccc2ccc(=O)oc2c1
inactive: [1] 91.8% | [2] 53.3% | [3] 89% | [4] 89.4% | [5] 88.5% | [6] 78% | [7] 62.5% | [8] 86.1% | [9] 77.3% | [10] 80.4% | [11] 66.7% | [12] 64.3% | [13] 83.8% | [14] 85.8% | [15] 75.8% | [16] 49.7% | [17] 61.7% | [18] 55.1% | [19] 82.8% | [20] 92.3%

C#CC#CC#CC#CC#CC#CC#CC#CCC1OC[C@H](COC(=O)O[C@@H](C(=O)O[C@H]2C[C@@]3(O)[C@@H](OC(=O)c4ccccc4)[C@@H]4[C@]5(OC(C)=O)CO[C@@H]5C[C@H](O)[C@@]4(C)C(=O)[C@H](OC(C)=O)C(=C2C)C3(C)C)[C@@H](NC(=O)c2ccccc2)c2ccccc2)O1 (stereo not given in full)
inactive: [1] 17.3% | [2] 15.5% | [3] 47.2% | [4] 35.3% | [6] 45.9% | [7] 15.2% | [9] 64.9% | [11] 88% | [14] 27.9% | [15] 26.2% | [16] 23.2% | [17] 31.6% | [18] 28.3% | [19] 29.6% | [20] 53.6%
active: [5] -2.06% | [8] 8.47% | [10] 1.84% | [12] 7.52% | [13] 7.72%

CCS/C(Nc1ccccc1)=C(\C#N)C(=O)Nc1ccc(OC)cc1
inactive: [1] 33.8% | [3] 55.6% | [4] 44.5% | [5] 39.5% | [6] 39.1% | [7] 32.6% | [8] 29.1% | [9] 58.4% | [10] 15.2% | [11] 16.9% | [13] 18.2% | [14] 23.1% | [15] 16.6% | [16] 47.9% | [17] 17.8% | [18] 27.2% | [19] 36.6% | [20] 58.9%
active: [2] 7.34% | [12] 6.46%
